Laboratory results reported in ChEMBL document CHEMBL3988442, “University of Dundee, Small-Polar-MMV Screening Library” (2021).

What was measured:
[1] = biological target: T1, Aspartate--tRNA(Asp/Asn) ligase (Mycobacterium tuberculosis (strain ATCC 25618 / H37Rv)) (UniProt P9WFW3); experiment: Assay for Asp RNA synthetase-1 from Mycobacterium tuberculosis; assay type: functional; design: scale not given: direction of the effect not stated beside the values; settings: 30 µM; note: in the data most compounds retested in dose-response had high values
T1 sequence (whole entry): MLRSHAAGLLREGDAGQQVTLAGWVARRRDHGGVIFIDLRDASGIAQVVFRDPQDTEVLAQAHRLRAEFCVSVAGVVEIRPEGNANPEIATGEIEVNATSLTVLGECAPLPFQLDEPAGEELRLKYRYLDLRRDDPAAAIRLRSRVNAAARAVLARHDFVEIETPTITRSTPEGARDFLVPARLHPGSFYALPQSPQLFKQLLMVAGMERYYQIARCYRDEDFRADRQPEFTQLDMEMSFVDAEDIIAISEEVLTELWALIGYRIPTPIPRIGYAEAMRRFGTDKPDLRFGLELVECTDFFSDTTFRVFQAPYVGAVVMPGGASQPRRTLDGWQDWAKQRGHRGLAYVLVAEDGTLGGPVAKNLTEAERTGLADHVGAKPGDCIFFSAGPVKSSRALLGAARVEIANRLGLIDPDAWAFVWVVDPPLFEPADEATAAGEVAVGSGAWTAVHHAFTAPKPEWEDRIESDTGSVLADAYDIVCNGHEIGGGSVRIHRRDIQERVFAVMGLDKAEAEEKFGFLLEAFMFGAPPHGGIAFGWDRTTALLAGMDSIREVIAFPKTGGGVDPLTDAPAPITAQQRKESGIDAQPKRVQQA

[2] = biological target: Shiga toxin 2 (Escherichia coli O157:H7) (UniProt P09385+P09386); experiment: E. coli 0.157:H7 Shiga Toxin SOP - stx2 screening assay; assay type: functional; design: scale not given: direction of the effect not stated beside the values; settings: 30 µM

SMILES	Percent Effect [1] [%]	Percent Effect [2] [%]
O=S(=O)(c1ccccc1)N1CCCCC1c1cc[nH]n1 (centres undefined)	4.1	62
CCc1nc(C2CCCN2Cc2nc3ccccc3o2)no1 (centres undefined)	-0.404	9.5
CN(C)C(CNS(=O)(=O)c1ccc(F)cc1F)c1cccn1C (centres undefined)	0.719	-2.1
CCn1c(C)nnc1CN(C)C1CCN(Cc2nccn2C)C1 (centres undefined)	1.34	-37.8
COC(=O)Cn1c(=O)nc2n1C(=O)N(c1ccc(Cl)cc1)C2	1.73	-16.1
O=C1CC2(CCN(CC3CC3)C2)CN1c1ccc2c(c1)OCO2 (centres undefined)	14.6	-55.4
O=C(O)c1nnn(Cc2cccc(C(F)(F)F)c2)c1-c1cccnc1	-1.36	-46.6
Cc1cccc(CNCc2c(C(C)C)nn(C)c2N2CCOCC2)n1	7.04	12.3
COc1cccc(C(=O)N2CCCCC2CNC(N)=O)c1 (centres undefined)	3.2	26.9
NC(=O)c1cnn2c1NCC(CNCCc1ccco1)C2 (centres undefined)	0.367	26.6
Cc1nc(CCN(C)C(=O)C2COc3ccccc3C2)no1 (centres undefined)	0.743	-10.1
COCCOc1ncccc1C(=O)Nc1ccc(-n2cncn2)c(F)c1	-3.21	30.5
O=C(NCCO)c1ccn(-c2ccc3ccccn23)n1	2.94	-37
O=C1COC2(COCCN(Cc3ccsc3)C2)CN1c1ccc(F)cc1 (centres undefined)	2.55	-4.46
Fc1ccc(CN2CCC(c3nccnc3-n3ccnc3)CC2)cc1	-5.52	-0.684
CS(=O)(=O)NC[C@]12COC[C@H]1CN(C(=O)c1ccoc1)C2	0.452	-5.39
CCc1ccc(C(=O)Nc2ccc(CC3CC(=O)NC3=O)cc2)cc1 (centres undefined)	7.7	-36.3
